Pf apPOL inh = Pf-apPOL inhibitors, biochemical, fluorescence; Plasmodium falciparum apicoplast DNA polymerase (apPOL); Recombinant Pf-apPOL, molecular beacon fluorescence, 1.5 h; inhibition, % at 10 µM; 0.25% of 210,000 active; AID 1794808, 2022
mHTT-CaM PPI inh = mutant huntingtin-calmodulin interaction inhibitors – biochemical, AlphaScreen, primary screen | inhibition, % at 15 µM | 3.6% of 190,000 active | AlphaScreen His-mHTT/GST-CaM binding, luminescence | AID 1671202, 2021 | P42858;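 note: 0% = both proteins with DMSO and 100% = one protein alone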
* marks the source's active call; other numbers are inactive results; . = not tested or not shown. The entries come from a sample that favours hits as a whole. Cut-off read from the data, not from the text of the source: active = inhibition above about 50%; inactive = the rest.

SMILES	Pf apPOL inh	mHTT-CaM PPI inh
O=S(=O)(Nc1ccc(N2CCOCC2)cc1)c1ccc(Cl)cc1	-2	7
Cc1ccc(CNC(=O)c2cnn3c(C)c(Cc4ccc(F)cc4)c(C)nc23)cc1	-5	5
Cc1ccc(-c2ccc(C)cc2[N+](=O)[O-])c([N+](=O)[O-])c1	-1	.
CC1CCN(C(=O)C2c3ccccc3CCN2CC(=O)Nc2ccc(F)cc2Cl)CC1 (centres undefined)	-9	88*
CN(CCO)CCCCOc1ccc2c(c1)C(=O)c1cc(OCCCCN(C)CCO)ccc1-2	-1	60*
O=C1OCCN1C(=O)[C@H]1[C@H](c2ccc(Cl)cc2)C(c2ccc(F)cc2)=NN1c1ccccc1	2	72*
CCOc1cc(C2C(C(=O)OC)=C(C)NC3=C2C(=O)CC(C)(C)C3)ccc1OC (centres undefined)	-5	20
CCN(CC)S(=O)(=O)c1ccc(-c2csc(=Nc3ccc(F)cc3)n2CCCO)cc1	-2	51*
Cc1ccc(C(=O)N2CCc3sc(C(=O)NCCN4CCCCC4)cc3C2)cc1	-9	2
Cc1cc(-c2nnc(NC(=O)c3ccc4c(c3)OCCO4)o2)n(C)n1	-3	-17
Nc1cc(C(=O)c2ccc(O)c(N)c2)ccc1O	-8	17
COc1ccc(C(=O)NCCCN=C2NS(=O)(=O)c3ccccc32)cc1OC	-2	-3
CN1C(=O)c2ccccc2Oc2ccc(NC(=O)c3ccsc3)cc21	-3	9
COc1ccc(C(Nc2ccccn2)c2ccc3cccnc3c2O)cc1OC (centres undefined)	-4	100*
CCN(CC)c1cc(C)c2cc(NC(=O)/C=C/c3ccc4c(c3)OCO4)ccc2n1	-8	20
COc1cc(S(=O)(=O)N2CCN(c3ccc(F)cc3)CC2)c(OC)cc1Br	-6	1
O=C(NCc1ccco1)N1CCC(c2cnn(-c3ccc(F)cc3)c2)CC1	0	14
CC(=O)N1CCCN(C2=NS(=O)(=O)C(c3ccc(Cl)cc3)=C2C)CC1	0	-11
Cc1ccnc(NC(=O)C2CCCN(c3cc(-n4cccn4)ncn3)C2)c1 (centres undefined)	-2	49
O=C(CSc1nnc(-c2ccco2)n1-n1cccc1)Nc1ccc([N+](=O)[O-])cc1	8	-15
Cc1ccccc1NC1=CC(=NS(=O)(=O)c2ccc(F)cc2)c2ccccc2C1=O	3	96*
CCc1nnc(NC(=O)CSc2nc3c(c(=O)n2-c2ccc(F)cc2)SCC3)s1	-3	-13
O=[N+]([O-])c1cccc(NCc2c(O)ccc3oc4c(c23)CCCC4)c1	9	97*
COc1cccc2c1OC(c1cccc(Cl)c1)N1N=C(c3ccco3)CC21 (centres undefined)	-28	12
Cn1nc(C(=O)NCc2ccc(Cl)cc2)c2c1CCN(C(=O)c1ccccc1F)C2	14	43
SMILES	Pf apPOL inh	mHTT-CaM PPI inh
CCCNC(=O)C1CCCN(C(=O)Cc2cccc3ccccc23)C1 (centres undefined)	2	-4
Cc1ccc(N2CCN(C(=O)c3ccnc(N4CCNC(c5ccccc5)C4)c3)CC2)cc1 (centres undefined)	-6	24
O=[N+]([O-])c1ccc2nc(NCCCNc3ccc(C(F)(F)F)cc3[N+](=O)[O-])sc2c1	-3	16
O=C(CSc1ccc(-c2ccccn2)nn1)Nc1nc2ccccc2s1	-1	89*
O=C(N=S1CCC2(C1)OCCO2)c1cc(C(F)(F)F)cc(C(F)(F)F)c1 (centres undefined)	75*	.
CCc1ccccc1NC(=O)CN(C)S(=O)(=O)c1ccc(Br)s1	-2	-2
O=C1C(Nc2ccc(Br)cc2)=C(n2nnc3ccccc32)C(=O)c2ccccc21	-4	-3
O=C(Nc1ccc2c(c1)CCCN2C(=O)C1CC1)c1cc(Br)ccc1Cl	-4	-8
Cc1nc2c(C(=O)NC3CC3)cnn2c(C)c1Cc1cccc(Br)c1	-4	92*
COc1cc2c(cc1/C=C1\NC(=O)N(Cc3ccc(F)cc3)C1=O)OCO2	-9	-4
Cc1sc2ccn(C)c(=O)c2c1C(=O)N1CCCCC1	-3	-7
O=C(Nc1nc(-c2ccccn2)cs1)c1ccc(S(=O)(=O)N2CCCCC2)cc1	2	100*
CCCNC(=O)N1CCCN(C(C)=O)CC1	2	-2
CCOC(=O)c1ccccc1NC(=O)N1CCC2(CC1)Nc1ccccc1-n1cccc12	4	60*
CCNC(=O)C1Cc2ccc(OC)cc2N2CCN(c3ccc(C)cc3)CC12 (centres undefined)	1	64*
Cc1ccc(NC(=O)N2CCCC(C)(C(=O)NCc3ccccc3)C2)cc1Cl (centres undefined)	3	-3
[N-]=[N+]=N[C@@H](CCN1CC[C@H](OCc2ccccc2)CCC1=O)c1ccccc1	-3	51*
N#CC1=C(N)SC(N)=C(C#N)C1c1ccccc1	0	29
CC1=C(c2nn[nH]n2)C(=O)OC1(C)C	.	-4
O=C(Cc1csc(Nc2ncccn2)n1)NCc1cccs1	-2	-7
CC(C)NC(=O)N1CCCC(c2cccc(C(=O)N(C)Cc3ccccc3)c2)C1 (centres undefined)	-6	27
CCCCOC(=O)Nc1ccc(S(=O)(=O)Nc2cccc([N+](=O)[O-])c2)cc1	-4	-1
CC(=O)Nc1cccc(N=Cc2cc(Cc3ccccc3)ccc2O)c1	1	95*
COc1ccc(/C=C2\N=C(c3ccc([N+](=O)[O-])cc3Cl)OC2=O)cc1	-6	-3
O=[N+]([O-])c1ccc(N2CCN(C/C=C/c3ccccc3)CC2)cc1	2	32
SMILES	Pf apPOL inh	mHTT-CaM PPI inh
COc1cc(C(=O)Oc2ccc3c(c2)OC(=Cc2ccc(F)cc2)C3=O)cc(OC)c1OC	-7	2
Cc1c(NC(=O)c2cc(Br)ccc2Cl)cccc1-c1nc2ccccc2o1	-2	-6
O=C(O)c1cc2c3c(c1)C1C=CCC1C(c1cccc([N+](=O)[O-])c1)N3CC1CC=CC21 (centres undefined)	4	70*
CCN(CC)c1ccc(/C=C2/C(=O)N(c3ccccc3)N=C2C)cc1	-4	65*
COc1ccccc1C1CC(c2ccc(Cl)cc2)Nc2ncnn21 (centres undefined)	-3	54*
COc1ccc(C2CC(c3ccccc3O)=NC3(CCN(C(C)C)CC3)N2)cc1 (centres undefined)	-3	49
O=C(Nc1ccc2c(c1)OCO2)C1CCCN(c2cnn(Cc3ccccc3)c(=O)c2)C1 (centres undefined)	-2	69*
Cc1nc(C(=O)N(C)C)c(C)n1C1CCN(C)CC1	-4	-1
COc1ccc2c(c1)C1C=CCC1C(c1ccc([N+](=O)[O-])cc1)N2 (centres undefined)	4	95*
CCOC(=O)C1Oc2ccccc2C(C(=O)OC)=C1C(=O)OC (centres undefined)	-7	3
O=C1Nc2ccccc2C1=Nc1ccc(Nc2ccccc2)cc1	2	100*

Bioassay records from PubChem.
